Tests used:
Conditions in all cases: concentration: 1 μM, replicates: in singlicate; n = 1
PIK4CB = tested on: T1, PIK4CB
T1 construct: gene PI4KB

PIKFYVE = tested on: PIKFYVE
PIM1 = tested on: PIM1
PIM2 = tested on: PIM2
PIM3 = tested on: PIM3
PIP5K1A = tested on: PIP5K1A
PIP5K1C = tested on: PIP5K1C
PIP5K2B = tested on: PIP5K2B
PIP5K2C = tested on: T2, PIP5K2C
T2 construct: gene PIP4K2C

PKAC-alpha = tested on: T3, PKAC-alpha
T3 construct: gene PRKACA

PKAC-beta = tested on: T4, PKAC-beta
T4 construct: gene PRKACB

PKMYT1 = tested on: PKMYT1
PKN1 = tested on: PKN1
PKN2 = tested on: PKN2
PLK1 = tested on: PLK1
PLK2 = tested on: PLK2
PLK3 = tested on: PLK3
PLK4 = tested on: PLK4
PRKCD = tested on: PRKCD
PRKCE = tested on: PRKCE
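Note: KINOMEscan kinase panel screen.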

SMILES	%Inh (PIK4CB) [%]	%Inh (PIKFYVE) [%]	%Inh (PIM1) [%]	%Inh (PIM2) [%]	%Inh (PIM3) [%]	%Inh (PIP5K1A) [%]	%Inh (PIP5K1C) [%]	%Inh (PIP5K2B) [%]	%Inh (PIP5K2C) [%]	%Inh (PKAC-alpha) [%]	%Inh (PKAC-beta) [%]	%Inh (PKMYT1) [%]	%Inh (PKN1) [%]	%Inh (PKN2) [%]	%Inh (PLK1) [%]	%Inh (PLK2) [%]	%Inh (PLK3) [%]	%Inh (PLK4) [%]	%Inh (PRKCD) [%]	%Inh (PRKCE) [%]
CS(=O)(=O)CCNCc1nc(-c2ccc3ncnc(Nc4ccc5c(cnn5Cc5ccccc5)c4)c3c2)cs1.Cl.Cl [GW569716]	59	0	21	0	0	46	58	19	41	0	3	6	0	15	0	0	0	13	0	11
COc1ccc(Nc2nccc(-c3ccc(NC(=O)c4cc5cc(F)ccc5[nH]4)cc3)n2)cc1 [GSK1229496]	0	0	0	0	0	37	54	17	41	0	0	0	13	0	0	0	0	0	0	6
O=C1NC(=O)C(c2ccc(Cl)cc2)=C1Nc1ccc(O)cc1 [SB-340867]	13	9	0	3	0	0	40	0	0	0	18	0	0	12	0	0	0	0	0	1
Cn1cncc1-c1cc2c(Nc3ccc(OCc4ccccc4)cc3)ncnc2cn1 [GW281179]	0	18	0	0	0	0	23	0	26	0	7	0	0	0	0	0	0	0	3	4
COc1nccc(-c2c(-c3ccc(F)cc3)ncn2CCCN2CCOCC2)n1 [SB-282852]	49	37	7	0	0	12	4	0	8	0	16	0	0	0	0	0	13	20	38	0
O=C(Nc1n[nH]c2nc(-c3cccs3)c(Br)cc12)C1CCCC1 [SB-743341]	33	9	0	0	0	0	23	3	0	0	0	0	0	5	0	21	26	25	29	0
Cc1ccc(-c2nc(Nc3ccncc3)c3ccccc3n2)s1 [GSK189015]	5	63	17	0	12	0	22	14	1	21	18	19	26	20	0	0	0	0	15	0
CS(=O)(=O)Cc1ccc(Nc2nccc(-c3c(-c4cccc(NC(=O)C5CCCCC5)c4)nn4ncccc34)n2)cc1 [GSK350559]	45	2	12	10	17	0	100	12	83	31	0	3	10	0	15	3	13	6	0	0
Nc1ncnc2occ(-c3ccc4c(c3)CCN4C(=O)Cc3cc(F)ccc3F)c12 [GSK2645446]	0	0	0	0	0	0	52	0	16	0	8	0	7	0	0	0	0	5	0	0
Cc1nccc(-c2c(-c3ccc(F)cc3)ncn2CCCN2CCOCC2)n1.Cl [SB-282975]	42	0	0	13	0	0	22	0	18	24	0	0	19	1	44	21	5	3	31	11
Nc1cccc(-c2ccc3c(N)n[nH]c3c2)n1 [GSK2192730]	30	0	26	0	13	39	0	4	0	0	0	0	37	0	0	0	0	8	0	0
CCn1c(-c2c(N)noc2C)nc2cnccc21 [SB-737856]	0	0	0	0	0	0	0	19	6	0	0	0	29	0	0	0	0	0	0	0
CNc1cc(-c2ccc3c(N)n[nH]c3c2)nc(N)n1 [GSK2224810]	11	0	15	0	0	18	45	5	27	8	0	4	10	0	0	0	0	5	0	15
CC(C)c1cc(-c2ccc3c(N)n[nH]c3c2)nc(N)n1 [GSK2250882]	0	0	20	0	15	26	49	36	2	0	0	14	0	0	0	0	0	0	0	5
Fc1ccc(-c2nc[nH]c2-c2ccncc2)cc1 [SB-217360]	0	32	19	0	11	19	0	0	2	25	0	9	0	0	9	21	36	4	8	0
CCn1c(-c2ccccc2)nc2cnccc21 [SB-733416]	0	40	0	0	0	5	21	0	13	0	3	30	0	0	0	0	0	0	8	22
CCc1ccc(-c2ccc3c(c2)-c2n[nH]cc2S(=O)(=O)N3C)cc1	0	100	0	0	18	0	45	0	16	0	12	2	0	0	6	0	7	0	0	14
Cn1cnc2c(N)ncnc21 [SKF-97623]	10	44	5	0	0	30	0	14	33	0	0	0	0	0	0	0	0	0	0	9
CCCCc1nn2ncccc2c1-c1ccnc(NC2CC2)n1 [GW684374]	35	0	0	0	0	0	36	0	75	0	0	0	18	0	0	0	0	0	0	1
CNCc1ccc2nc(NC(=O)c3ccc(C(C)(C)C)cc3)cn2c1	19	0	0	9	23	0	17	11	30	0	5	11	8	7	2	7	22	8	0	12
Nc1nccc(-c2c(-c3ccc(F)cc3)ncn2C2CCN(Cc3ccccc3)CC2)n1 [SB-219980]	25	6	0	0	0	0	15	0	82	2	0	26	0	0	12	28	10	8	0	1

Reference: article PMC5540273 (PLoS ONE, 2017)
